Test results taken from the supplement of paper PMC4840960.
Where a name gives a salt, the structure may show the parent alone. ± gives the standard deviation of the averaged measurements.

Tests used:
[1] = tested on: E18 rat cortical neuron-glia co-culture; test: fiber score / MBP score (myelination specific beyond OL differentiation) (ratio); higher = more myelination-specific MBP alignment; conditions: treatment time: 8 days (DIV5-DIV13)
Procedure, shortened: (§1)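 Primary E18 rat cortical co-cultures (papain-dissociated, 20,000 cells/well on poly-d-lysine/laminin 96-well plates) received library compounds at 1 or 5 µM in myelination medium from DIV5 to DIV13. Cells were fixed in 4 % paraformaldehyde and immunostained for MBP and Olig2 with DAPI, and four 10X fields per well in duplicate wells were analysed. The read-out is fiber score (continuous MBP fiber length per Olig2+ nucleus) divided by MBP score (thresholded MBP area × intensity per Olig2+ nucleus).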

[2] = tested on: E18 rat cortical neuron-glia co-culture; test: myelination (MBP fiber length per Olig2+ nucleus), % of 1 µM DAPT response (DMSO = 0) (% of DAPT); higher = more myelination, active = 50 or more; conditions: treatment time: 8 days (DIV5-DIV13)
Procedure, shortened: as §1, with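 “Myelination was continuous straight” for “The read-out is fiber score (continuous”, “nucleus, normalised to 0.1 % DMSO (0) and a 1 µM positive control (100).” for “nucleus) divided by MBP score (thresholded MBP area × intensity per Olig2+ nucleus).”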

| Structure (SMILES) | fiber score / MBP score ([1]; 1 µM) | fiber score / MBP score ([1]; 5 µM) | myelination ([2]; 1 µM) | myelination ([2]; 5 µM) |
| --- | --- | --- | --- | --- |
| CC(C)N(CCC(C(N)=O)(c1ccccc1)c1ccccn1)C(C)C (stereo not given) [Disopyramide] | 0.453 | 0.371 | -13.9 (inactive) | -13.6 (inactive) |
| CCC1(c2ccc(N)cc2)CCC(=O)NC1=O (stereo not given) [Aminoglutethimide] | 0.845 | 0.779 | -5.42 (inactive) | -5.16 (inactive) |
| N=C(NCc1ccc(Cl)cc1)SCCCc1c[nH]cn1 [Clobenpropit] | 0.723 | 0.822 | -13 (inactive) | 3.66 (inactive) |
| NC(=O)OCCCc1ccccc1 [Phenprobamate] | 0.695 | 0.885 | -14.2 (inactive) | -11.4 (inactive) |
| CC(=O)O[C@H]1C[C@@H]2CC[C@@H]3[C@H](CC[C@@]4(C)[C@H]3C[C@H]([N+]3(C)CCCCC3)[C@@H]4OC(C)=O)[C@@]2(C)C[C@@H]1[N+]1(C)CCCCC1 [Pancuronium] | 0.692 | 1.04 | -11 (inactive) | 2.32 (inactive) |
| C#CCN(C)[C@H](C)Cc1ccccc1 [Selegiline] | 0.779 ± 0.13 | 1.02 ± 0.14 | -16 (inactive) | -0.224 (inactive) |
| CC(C)CC(N(C)C)C1(c2ccc(Cl)cc2)CCC1 (stereo not given) [Sibutramine] | 0.819 ± 0.34 | 1.02 ± 0.064 | -9.43 (inactive) | -0.392 (inactive) |
| CC(NC(C)(C)C)C(=O)c1cccc(Cl)c1 (stereo not given) [Bupropion] | 0.583 ± 0.43 | 0.467 ± 0.35 | -29.5 (inactive) | -31.8 (inactive) |
| FC(F)(F)c1cccc(N2CCNCC2)c1 [1-(3-trifluoromethylphenyl)piperazine hydrochloride (TFMPP)] | 0.633 | 0.613 | -32.2 (inactive) | -32.7 (inactive) |
| C[C@]12CC[C@H]3[C@@H](CCC4=CC(=O)CC[C@@H]43)[C@@H]1CC[C@@H]2O [Nandrolone] | 0.984 | 0.883 | -3.41 (inactive) | -16.8 (inactive) |
| CCC(COC(=O)c1cc(OC)c(OC)c(OC)c1)(c1ccccc1)N(C)C (stereo not given) [Trimebutine] | 0.423 | 0.297 | -54.2 (inactive) | -64 (inactive) |
| O=C(O)C(Cl)Cl [Dichloroacetic Acid] | 0.765 | 0.882 | -10.2 (inactive) | -7.43 (inactive) |
| COc1ccc2[nH]cc(C3=CCNCC3)c2c1 | 0.706 | 0.448 | -14.7 (inactive) | -24.2 (inactive) |
| Oc1ccc2c3c1O[C@H]1[C@@H](O)CC[C@@]4(O)[C@@H](C2)N(CC2CCC2)CC[C@]314 [Nalbufina] | 0.796 | 0.955 | -19 (inactive) | -7.9 (inactive) |
| COc1cc(N)c(Cl)cc1C(=O)NC1CN2CCC1CC2 (stereo not given) [Zacopride] | 0.703 | 0.884 | -11.9 (inactive) | -0.361 (inactive) |
| C[C@]12CC[C@H](O)CC1=CC[C@@H]1[C@@H]2CC[C@@]2(C)[C@H]1CC[C@]2(C)O [Methandriol] | 0.712 | 0.961 | -15.9 (inactive) | -4.34 (inactive) |
| CCOC(=O)c1cncn1[C@H](C)c1ccccc1 [Etomidate] | 0.772 ± 0.06 | 0.987 ± 0.1 | -14.6 (inactive) | 6.64 (inactive) |
| CC(C)c1cccc(C(C)C)c1O [Propofol] | 0.782 | 0.895 | -3.16 (inactive) | -2.27 (inactive) |
| NCCc1ccccn1 [2-(2-aminoethyl)pyridine] | 0.847 | 0.699 | -7.37 (inactive) | -9.08 (inactive) |
| CCCCC/C=C\C/C=C\C/C=C\C/C=C\CCCC(=O)Nc1ccc(O)cc1 | 0.943 | 0.96 | -0.524 (inactive) | -30.5 (inactive) |
| CC(C)(O)[C@@H]1[C@H]2OC(=O)[C@@H]1[C@]1(O)C[C@H]3O[C@]34C(=O)O[C@H]2[C@]14C [Picrotin] | 0.632 | 0.797 | -12.7 (inactive) | -5.47 (inactive) |
| Oc1cc2c(cc1O)[C@H]1c3ccccc3CN[C@@H]1CC2 (racemic) [Dihydrexidine] | 1.05 | 3.38 | -4.93 (inactive) | -20.9 (inactive) |
| c1cncc([C@@H]2CCCN2)c1 [Nornicotine] | 0.765 | 0.836 | -20.2 (inactive) | -19 (inactive) |
| O=P1(N(CCCl)CCCl)NCCCO1 (stereo not given) [Cyclophosphamide] | 0.725 | 0.547 | -41 (inactive) | -54.7 (inactive) |
| CN1C(=O)CN=C(c2ccccc2)c2cc(Cl)ccc21 [Diazepam] | 0.832 | 0.879 | -8.32 (inactive) | -9.05 (inactive) |
| O=C1CC[C@@]2(O)[C@H]3Cc4ccc(O)c5c4[C@@]2(CCN3CC2CC2)[C@H]1O5 [Naltrexone] | 1.3 | 0.956 | 14.8 (inactive) | 1.8 (inactive) |
| CCCN1C[C@H](CSC)C[C@@H]2c3cccc4[nH]cc(c34)C[C@H]21 [Pergolide] | 0.689 | 0.278 | -19.3 (inactive) | -24.9 (inactive) |
| CC[C@@H]1C=CC=CC[C@H](C)[C@@H](O)[C@@H](C)C(=O)[C@H](C)[C@@H](O)[C@H](C)C(=O)[C@H](C)[C@@H](O)[C@H](C)C=CC(=O)O[C@H]2[C@@H](C)[C@@H](CC1)O[C@@]1(CC[C@@H](C)[C@@H](C[C@H](C)O)O1)[C@@H]2C [Oligomycin C] | 0.799 | 1.11 | -6.58 (inactive) | 47.7 (inactive) |

| Structure (SMILES) | fiber score / MBP score ([1]; 1 µM) | fiber score / MBP score ([1]; 5 µM) | myelination ([2]; 1 µM) | myelination ([2]; 5 µM) |
| --- | --- | --- | --- | --- |
| CN(C)C(=O)Oc1ccc[n+](C)c1 [Pyridostigmine Bromide] | 0.691 | 0.895 | -14.3 (inactive) | -8.88 (inactive) |
| CN1[C@@H]2CC[C@H]1C[C@@H](OC(=O)[C@H](CO)c1ccccc1)C2 [Hyoscyamine] | 0.631 | 0.692 | -15.1 (inactive) | -12.5 (inactive) |
| CN1CC[C@]23c4c5ccc(O)c4O[C@H]2c2[nH]c4ccccc4c2C[C@@]3(O)[C@H]1C5 [Oxymorphindole] | 0.883 | – | 97 | – |
| COc1cccc(C2(O)CCCCC2CN(C)C)c1 (stereo not given) [Tramadol] | 0.793 | 0.749 | -12.4 (inactive) | -7.33 (inactive) |
| C=C1C[C@@H]2[C@H](CC[C@]3(C)C(=O)CC[C@@H]23)[C@@]2(C)C=CC(=O)C=C12 [Exemestane] | 0.805 | 0.86 | -11.3 (inactive) | -11.8 (inactive) |
| CN1C(=O)COc2c(C(=O)NC3CN4CCC3CC4)cc(Cl)cc21 (stereo not given) [Azasetron] | 0.754 | 0.901 | -6.5 (inactive) | 2.28 (inactive) |
| C[C@]12C/C(=C/O)C(=O)C[C@@H]1CC[C@@H]1[C@@H]2CC[C@@]2(C)[C@H]1CC[C@]2(C)O [Oxymetholone] | 0.813 | 0.965 | -11.9 (inactive) | -8.04 (inactive) |
| Cc1ncc2n1-c1ccc(Cl)cc1C(c1ccccc1F)=NC2 [Midazolam] | 0.908 | 1.88 | -0.202 (inactive) | 31.1 (inactive) |
| CN1C(=O)CN=C(c2ccccc2)c2cc([N+](=O)[O-])ccc21 [Nimetazepam] | 0.743 | 0.878 | -11 (inactive) | -8.49 (inactive) |
| Oc1cc(Cl)ccc1Oc1ccc(Cl)cc1Cl [Triclosan] | 1.18 | – | 26.5 (inactive) | – |
| c1ccc(Cn2ccnc2)cc1 [1-Benzylimidazole] | 0.664 | 0.942 | -11.8 (inactive) | -0.886 (inactive) |
| NC(=O)C[S+]([O-])C(c1ccccc1)c1ccccc1 (stereo not given) [Modafinil] | 0.88 | 0.861 | -9.51 (inactive) | -26.7 (inactive) |
| COC(=O)N1CCN(C(=O)Cc2ccc(Cl)c(Cl)c2)C(CN2CCCC2)C1 (stereo not given) | 0.594 | 0.389 | -13 (inactive) | -22.4 (inactive) |
| CCN(C(C)=O)c1cccc(-c2ccnc3c(C#N)cnn23)c1 [Zaleplon] | 0.794 | 1.2 | -13.6 (inactive) | 16 (inactive) |
| CNCC(O)c1ccc(O)cc1 (stereo not given) [Synephrine] | 0.822 | 0.702 | -6.47 (inactive) | -10.5 (inactive) |
| CC[C@]1(O)CC[C@H]2[C@@H]3CCC4=CCCC[C@@H]4[C@H]3CC[C@@]21C [Ethylestrenol] | 0.661 | 1.72 | -13.8 (inactive) | 204 (active) |
| CNC1CC(c2ccc(Cl)c(Cl)c2)c2ccccc21 (stereo not given) [Indatraline] | 0.417 | – | -58 (inactive) | – |
| c1ccc2c3c([nH]c2c1)CNCC3 [Tryptoline] | 0.757 | 0.905 | -12 (inactive) | -4.44 (inactive) |
| O=C(O)CCCc1ccc(N(CCCl)CCCl)cc1 [Chlorambucil] | 0.893 | 0.615 | -6.49 (inactive) | -17 (inactive) |
| CCOC(=O)C1(c2ccccc2)CCN(CCC(C#N)(c2ccccc2)c2ccccc2)CC1 [Diphenoxylate] | 0.738 | 0.867 | -12.3 (inactive) | 11.5 (inactive) |
| CN1CC[C@@H](c2ccc(F)cc2)[C@H](COc2ccc3c(c2)OCO3)C1 [N-Methylparoxetine] | 0.423 | 0.379 | -58.7 (inactive) | -60.5 (inactive) |
| C[C@]12Cc3c[nH]nc3C[C@@H]1CC[C@@H]1[C@@H]2CC[C@@]2(C)[C@H]1CC[C@]2(C)O [Stanozolol] | 0.697 | – | -13.6 (inactive) | – |
| O=C1CN=C(c2ccccc2)c2cc([N+](=O)[O-])ccc2N1 [Nitrazepam] | 0.887 | 0.996 | -6.44 (inactive) | 0.525 (inactive) |
| c1ccc2c(c1)Nc1ccccc1S2 [Phenothiazine] | 0.706 | 0.89 | -16.1 (inactive) | -5.33 (inactive) |
| O=c1c2ccccc2[se]n1-c1ccccc1 [Ebselen] | 2.01 | – | 8.33 (inactive) | – |
| C[C@]12CCC(=O)C[C@@H]1CC[C@@H]1[C@@H]2CC[C@@]2(C)[C@H]1CC[C@]2(C)O [Mestanolone] | 0.746 | 0.854 | -21.8 (inactive) | -14.6 (inactive) |
| C[C@H]1CCC[C@H](O)CCCCCc2cc(O)cc(O)c2C(=O)O1 [Zeranol] | 0.788 | 0.876 | -13.7 (inactive) | -5.48 (inactive) |
